Measured values as given in PubChem BioAssay (Tox21).
Inconclusive results are not listed. The source made the active and inactive calls. Unless noted, calls come from the whole dose curve. Non-standard residues stand in square brackets, D forms with d. Residues, ends and D or L forms follow the SMILES beside them. *: point of attachment. Sta = CC(C)C[C@H](N)[C@@H](O)CC(=O)O; Isovaleryl = CC(C)CC(=O)*

Assays:
[1] = biological target: Peroxisome proliferator-activated receptor delta (Homo sapiens) (UniProt Q03181); experiment: qHTS assay to identify small molecule agonists of the peroxisome proliferator-activated receptor delta (PPARd) signaling pathway (AID 743212)
How it was run: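 Beta-lactamase reporter readout: a ratiometric FRET signal from the LiveBLAzer substrate after 2 h at room temperature. Compound exposure at 37 °C in PPARδ-bla HEK293H cells driven by an upstream activator sequence.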

[2] = qHTS assay to identify small molecule antagonists of the peroxisome proliferator-activated receptor delta (PPARd) signaling pathway - cell viability counter screen (AID 743213; active = well fitted curve in the direction sought with a large enough effect in the repeat runs; an effect the other way counts as inactive or inconclusive; note: nearly all actives have a fitted effect of over 50% in size)
How it was run: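 PPARd-bla HEK293H cells (3000/well) got compound plus 300 nM L165041 agonist for 17 h at 37 C. Viability in the same wells came from CellTiter-Glo luminescence after 30 min at room temperature.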

[3] = biological target: Peroxisome proliferator-activated receptor delta (Homo sapiens) (UniProt Q03181); experiment: qHTS assay to identify small molecule antagonists of the peroxisome proliferator-activated receptor delta (PPARd) signaling pathway (AID 743215; active = well fitted inhibition curve with a large enough effect in the signal ratio in the repeat runs, not every such curve was filed as active; the % refers to the signal ratio;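 note: cells stimulated with agonist L165041 at 300 nM final during compound exposure; series mostly up to about 62 µM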)
How it was run: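 HEK293H GeneBLAzer PPARd UAS-bla reporter cells; cpd + L165041 300 nM final, 17 h 37 C; LiveBLAzer B/G FRET substrate 2 h RT; fluorescence intensity read-out. Antagonist mode.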

[4] = qHTS assay to identify small molecule agonists of the farnesoid-X-receptor (FXR) signaling pathway - cell viability counter screen (AID 743218; active = well fitted curve in the direction sought with a large enough effect in the repeat runs; an effect the other way counts as inactive or inconclusive; note: nearly all actives have a fitted effect of over 45% in size)
How it was run: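 Luminescence from CellTiter-Glo, read after 30 min at RT, reports viability of GeneBLAzer FXR-UAS-bla HEK 293T cells treated 16 h with compounds in the wells used for the beta-lactamase reporter.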

[5] = qHTS assay to identify small molecule antagonists of the farnesoid-X-receptor (FXR) signaling pathway - cell viability counter screen (AID 743221; active = well fitted cell-killing curve with a large enough effect in the repeat runs, not every such curve was filed as active; note: nearly all actives have a fitted effect of over 50% in size)
How it was run: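 After a 5 h settling period, FXR-bla HEK 293T cells receive compound and chenodeoxycholic acid (50 uM final) and incubate 16 h at 37 C; CellTiter-Glo luminescence, read after 30 min at room temperature, reports cell viability.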

[6] = qHTS assay to identify small molecule agonists of the vitamin D receptor (VDR) signaling pathway - cell viability counter screen (AID 743224; active = well fitted curve in the direction sought with a large enough effect in the repeat runs; an effect the other way counts as inactive or inconclusive; note: series mostly up to about 63 µM; nearly all actives have a fitted effect of over 50% in size)
How it was run: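 Cytotoxicity counter screen: VDR-bla cells, 16 h compound exposure at 37C, 5% CO2; CellTiter-Glo luminescence, 30 min RT, same wells as bla read.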

[7] = qHTS assay to identify small molecule antagonists of the vitamin D receptor (VDR) signaling pathway - cell viability counter screen (AID 743225; active = well fitted curve in the direction sought with a large enough effect in the repeat runs; an effect the other way counts as inactive or inconclusive; note: nearly all actives have a fitted effect of over 50% in size)
How it was run: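 Parallel cytotoxicity test: VDR-UAS-bla HEK 293T, 3 nM (final) 1-alpha,25-dihydroxyvitamin D3 with test compound, 16 h, 37C. Endpoint is CellTiter-Glo luminescence in the same wells.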

[8] = qHTS assay to identify small molecule agonists of the NFkB signaling pathway - cell viability counter screen (AID 1159515); note: series mostly up to about 61 µM; nearly all actives have a fitted effect of over 55% in size
How it was run: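 ME-180 NFkB-bla cells, 2,000/well; overnight attach; compound 5 hr, 37 C/5% CO2; LiveBLAzer substrate 1.5 hr RT; then CellTiter-Glo in same wells, 30 min RT, luminescence read.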

[9] = qHTS assay to identify small molecule agonists of the endoplasmic reticulum stress response signaling pathway (AID 1159516; active = well fitted activation curve with a large enough effect in the signal ratio in the repeat runs, not every such curve was filed as active; the % refers to the signal ratio)
How it was run: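 HeLa ESRE-bla reporter line; cpd 5 h, 37 C/5% CO2; LiveBLAzer B/G FRET substrate 2 h RT; ex 405, em 460/530 nm.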

[10] = qHTS assay to identify small molecule agonists of the endoplasmic reticulum stress response signaling pathway - cell viability counter screen (AID 1159517)
How it was run: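 ESRE-bla HeLa cells (1,500/well) were plated overnight at 37 C and exposed to compounds for 5 hr. After the 2 hr beta-lactamase substrate read, CellTiter-Glo went into the same wells, and luminescence was read after 30 min at room temperature.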

[11] = qHTS assay to identify small molecule antagonists of the retinoid-related orphan receptor gamma (ROR-gamma) signaling pathway - cell viability counter screen (AID 1159520; active = well fitted curve in the direction sought with a large enough effect in the repeat runs; an effect the other way counts as inactive or inconclusive; note: nearly all actives have a fitted effect of over 50% in size)
How it was run: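 Cytotoxicity was read from cellular ATP (CellTiter-Glo luminescence) after 16 hr at 37 C with 1 uM doxycycline induction. The inducer was added 2 hr after compound transfer to Tet-on ROR gamma CHO cells.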

[12] = biological target: Nuclear receptor ROR-gamma (Homo sapiens) (UniProt P51449); experiment: qHTS assay to identify small molecule antagonists of the retinoid-related orphan receptor gamma (ROR-gamma) signaling pathway (AID 1159521; active = well fitted curve in the direction sought with a large enough effect in the repeat runs; an effect the other way counts as inactive or inconclusive)
How it was run: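 Decreased RORE-driven luciferase luminescence indicates antagonism. Tet-on RORγ CHO cells received compound, then 1 uM final doxycycline 2 h later; signal read after 16 h incubation.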

[13] = qHTS assay to identify small molecule agonists of the AP-1 signaling pathway - cell viability counter screen (AID 1159525); note: nearly all actives have a fitted effect of over 55% in size
How it was run: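 Intracellular ATP by Cell Titer Glo luminescence (30 min, RT) in the same ME-180 AP-1-bla wells after the 5 h compound exposure at 37 °C. Normalised to tetra n-octyl ammonium bromide and DMSO controls.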

[14] = qHTS assay to identify small molecule agonists of the AP-1 signaling pathway (AID 1159526)
[15] = biological target: Retinoic acid receptor RXR-alpha (Homo sapiens) (UniProt P19793); experiment: qHTS assay to identify small molecule agonists of the RXR signaling pathway (AID 1159527); note: nearly all actives have a fitted effect of over 35% in size
How it was run: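 16 hr incubation of compound-treated RXR-alpha-UAS-bla HEK 293T cells (2% charcoal-stripped FBS, 37 C) preceded a 2 hr room-temperature LiveBLAzer FRET substrate step and blue/green fluorescence measurement.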

[16] = qHTS assay to identify small molecule agonists of the RXR signaling pathway - cell viability counter screen (AID 1159529; active = well fitted curve in the direction sought with a large enough effect in the repeat runs; an effect the other way counts as inactive or inconclusive)
How it was run: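 In this parallel viability measure, GeneBLAzer RXR-alpha HEK 293T cells (2% charcoal-stripped FBS) were given a 5 hr preincubation, treated with compounds 16 hr at 37 C, and read by CellTiter-Glo luminescence.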

[17] = biological target: Bile acid receptor (Homo sapiens) (UniProt Q96RI1); experiment: qHTS assay to identify small molecule antagonists of the farnesoid-X-receptor (FXR) signaling pathway (AID 743217; active = well fitted inhibition curve with a large enough effect in the signal ratio in the repeat runs, not every such curve was filed as active; the % refers to the signal ratio)
How it was run: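 Read-out: beta-lactamase FRET fluorescence (LiveBLAzer B/G substrate, 2 h, room temperature) in GeneBLAzer FXR-UAS-bla HEK 293T cells. Compounds were co-dosed with 50 uM chenodeoxycholic acid (final) and incubated 16 h at 37 °C.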

[18] = biological target: Bile acid receptor (Homo sapiens) (UniProt Q96RI1); experiment: qHTS assay to identify small molecule agonists of the farnesoid-X-receptor (FXR) signaling pathway (AID 743220; active = well fitted activation curve with a large enough effect in the signal ratio in the repeat runs, not every such curve was filed as active; the % refers to the signal ratio)
How it was run: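 FXR-UAS-bla HEK 293T cells carrying a UAS-driven beta-lactamase reporter were plated for 5 h at 37C/5% CO2, then exposed to DMSO-dissolved Tox21 10K compounds for 16 h at 37C. A LiveBLAzer B/G FRET substrate was loaded for 2 h at room temperature before fluorescence reading.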

[19] = biological target: Vitamin D3 receptor (Homo sapiens) (UniProt P11473); experiment: qHTS assay to identify small molecule agonists of the vitamin D receptor (VDR) signaling pathway (AID 743222)
How it was run: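 Beta-lactamase reporter readout (LiveBLAzer B/G FRET, 2 h RT) in VDR-bla cells after 16 h compound treatment at 37C, 5% CO2; cells pre-incubated 4 h before pin transfer of DMSO solutions.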

[20] = biological target: Vitamin D3 receptor (Homo sapiens) (UniProt P11473); experiment: qHTS assay to identify small molecule antagonists of the vitamin D receptor (VDR) signaling pathway (AID 743223; active = well fitted inhibition curve with a large enough effect in the signal ratio in the repeat runs, not every such curve was filed as active; the % refers to the signal ratio)
How it was run: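 Reporter line VDR-bla; stimulus 1alpha,25-(OH)2 vitamin D3, 3 nM final; compound co-addition, 16 h 37C/5% CO2; LiveBLAzer B/G substrate 2 h RT; fluorescence intensity.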

Measured: Potency

Chain of Vitamin D3 receptor (Homo sapiens) (P11473 whole entry, looked up): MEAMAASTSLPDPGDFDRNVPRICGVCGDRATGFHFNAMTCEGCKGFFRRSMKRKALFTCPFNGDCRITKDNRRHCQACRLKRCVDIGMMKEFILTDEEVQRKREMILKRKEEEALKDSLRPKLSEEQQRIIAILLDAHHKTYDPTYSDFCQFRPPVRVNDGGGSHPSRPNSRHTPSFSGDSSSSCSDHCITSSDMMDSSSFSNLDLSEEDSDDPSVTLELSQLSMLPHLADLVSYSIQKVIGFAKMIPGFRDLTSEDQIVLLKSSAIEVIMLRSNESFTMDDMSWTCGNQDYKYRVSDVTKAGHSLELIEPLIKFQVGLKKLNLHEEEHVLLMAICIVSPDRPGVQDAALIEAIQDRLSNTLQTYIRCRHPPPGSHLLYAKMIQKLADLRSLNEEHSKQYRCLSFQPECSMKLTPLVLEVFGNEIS
Chain of Retinoic acid receptor RXR-alpha (Homo sapiens) (P19793 whole entry, looked up): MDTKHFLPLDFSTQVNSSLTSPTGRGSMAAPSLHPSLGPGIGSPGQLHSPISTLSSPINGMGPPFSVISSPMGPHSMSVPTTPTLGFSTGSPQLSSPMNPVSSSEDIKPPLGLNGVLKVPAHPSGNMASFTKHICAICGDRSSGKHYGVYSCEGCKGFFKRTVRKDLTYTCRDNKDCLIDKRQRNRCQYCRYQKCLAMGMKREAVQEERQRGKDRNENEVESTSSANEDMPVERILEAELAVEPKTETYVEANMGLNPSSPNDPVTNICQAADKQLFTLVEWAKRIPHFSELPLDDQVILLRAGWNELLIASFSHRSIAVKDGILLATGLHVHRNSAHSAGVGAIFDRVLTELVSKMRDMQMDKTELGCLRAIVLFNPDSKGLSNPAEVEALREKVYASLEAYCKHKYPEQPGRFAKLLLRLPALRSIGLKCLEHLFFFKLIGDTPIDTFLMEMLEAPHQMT
Chain of Bile acid receptor (Homo sapiens) (Q96RI1 whole entry, looked up): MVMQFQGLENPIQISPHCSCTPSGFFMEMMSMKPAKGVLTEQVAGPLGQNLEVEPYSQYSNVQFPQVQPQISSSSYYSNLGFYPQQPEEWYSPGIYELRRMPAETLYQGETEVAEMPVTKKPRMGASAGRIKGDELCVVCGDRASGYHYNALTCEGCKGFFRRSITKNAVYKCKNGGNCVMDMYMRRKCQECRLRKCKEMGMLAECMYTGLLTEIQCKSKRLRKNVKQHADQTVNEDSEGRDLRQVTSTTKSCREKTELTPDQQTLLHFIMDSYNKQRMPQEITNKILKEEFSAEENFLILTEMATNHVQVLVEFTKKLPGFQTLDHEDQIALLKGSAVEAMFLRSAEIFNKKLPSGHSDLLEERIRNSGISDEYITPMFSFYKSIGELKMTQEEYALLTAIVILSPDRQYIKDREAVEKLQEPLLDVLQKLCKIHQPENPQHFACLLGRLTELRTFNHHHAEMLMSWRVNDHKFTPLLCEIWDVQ
Chain of Peroxisome proliferator-activated receptor delta (Homo sapiens) (Q03181 whole entry, looked up): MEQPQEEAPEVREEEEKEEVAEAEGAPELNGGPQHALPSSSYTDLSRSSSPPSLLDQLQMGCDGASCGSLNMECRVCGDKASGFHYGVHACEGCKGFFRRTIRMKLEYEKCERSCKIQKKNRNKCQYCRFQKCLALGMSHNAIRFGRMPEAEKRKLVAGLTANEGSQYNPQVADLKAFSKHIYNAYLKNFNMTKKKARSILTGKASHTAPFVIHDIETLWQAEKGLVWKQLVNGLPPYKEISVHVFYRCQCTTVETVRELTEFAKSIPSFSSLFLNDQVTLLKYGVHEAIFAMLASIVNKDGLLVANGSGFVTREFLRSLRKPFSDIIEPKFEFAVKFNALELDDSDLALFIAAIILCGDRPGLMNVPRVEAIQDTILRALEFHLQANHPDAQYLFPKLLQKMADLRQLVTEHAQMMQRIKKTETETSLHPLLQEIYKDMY

CC(=O)OC/C=C(/C)CCC=C(C)C
not listed: [17] | [18] | [19] | [20]
inactive: all other assays above

CC(C)C(C)C
not listed: [7] | [17] | [18] | [19] | [20]
inactive: all other assays above

CCCCc1ccc(Cl)cc1
not listed: [20]
inactive: all other assays above

CC(C)C[P+](C)(CC(C)C)CC(C)C
inactive: all assays above

CCCCCCCCC1CO1 (stereo unspecified)
inactive: all assays above

C=CCON/C(CCC)=C1\C(=O)CC(C)(C)C(C(=O)OC)=C1O
not listed: [18]
inactive: all other assays above

O=c1c(O)c(O)c1=O
not listed: [7] | [17] | [18]
inactive: all other assays above

CC/C=C\CCOC(=O)c1ccccc1
not listed: [5] | [6] | [19]
inactive: all other assays above

Cc1cc(=O)oc2cc(O[C@@H]3SC[C@@H](O)[C@H](O)[C@H]3O)ccc12
not listed: [20]
inactive: all other assays above

CC(C)CC(=O)N[C@H](C(=O)N[C@H](C(=O)N[C@@H](CC(C)C)[C@@H](O)CC(=O)N[C@@H](C)C(=O)N[C@@H](CC(C)C)[C@@H](O)CC(=O)O)C(C)C)C(C)C (Isovaleryl-VV[Sta]A[Sta]-OH)
not listed: [17] | [18]
inactive: all other assays above

O=S(=O)(O)c1cc(I)c(O)c2ncccc12
not listed: [7] | [17] | [18] | [19] | [20]
inactive: all other assays above

CC(C)CC(O)Cc1ccccc1 (stereo unspecified)
not listed: [7] | [17] | [18] | [20]
inactive: all other assays above

C=CC(=O)CC
not listed: [7] | [17]
inactive: all other assays above

CC(C)C(=O)Nc1cccc(C2CN3CCSC3=N2)c1 (stereo unspecified)
not listed: [7]
inactive: all other assays above

CC(=O)c1ccc(O)c(C(N)=O)c1
not listed: [6] | [20]
inactive: all other assays above
